Only a selection was taken, and hits are over-represented in it overall.
ST2 IL33 inh – IL1RL1 inhibition | Q01638 | AlphaLISA ST2-Fc/biotin-IL-33 interaction, 1 h | inhibition, % for hits at 17 µM | hit rate 2.3% among 78,000 | AID 1259354; in the data active = inhibition above about 30%
Target sequence (Q01638 whole entry, looked up): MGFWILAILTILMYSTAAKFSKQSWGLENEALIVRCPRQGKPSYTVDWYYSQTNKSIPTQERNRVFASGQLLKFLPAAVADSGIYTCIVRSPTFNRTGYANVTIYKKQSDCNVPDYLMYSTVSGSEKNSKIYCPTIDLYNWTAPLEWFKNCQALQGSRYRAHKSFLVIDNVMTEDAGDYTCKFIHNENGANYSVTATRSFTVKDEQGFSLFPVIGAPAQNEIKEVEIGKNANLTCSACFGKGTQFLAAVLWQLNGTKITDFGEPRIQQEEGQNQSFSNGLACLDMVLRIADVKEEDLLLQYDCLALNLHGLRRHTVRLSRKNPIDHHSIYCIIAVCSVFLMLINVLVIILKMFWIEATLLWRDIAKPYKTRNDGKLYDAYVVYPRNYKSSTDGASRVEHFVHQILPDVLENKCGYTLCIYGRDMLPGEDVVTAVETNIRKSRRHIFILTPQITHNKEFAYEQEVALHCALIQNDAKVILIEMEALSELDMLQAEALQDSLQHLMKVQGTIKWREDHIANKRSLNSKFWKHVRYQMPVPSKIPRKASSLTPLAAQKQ
Hits are given with their value; . = inactive.

SMILES | ST2 IL33 inh
COC(=O)c1ccccc1NC(=O)c1cc(-c2ccccc2OC)on1 | .
Cc1cccc(NC(=O)CN2C(=O)C(=O)c3ccccc32)c1 | .
Cc1ccc(N2NC(=O)/C(=C/c3ccc(Cl)c([N+](=O)[O-])c3)C2=O)cc1C | .
Cc1n[nH]c(C)c1CCCCOc1ccc(Br)cc1 | .
COc1ccc(-n2ccc3ccccc32)cc1 | .
COc1ccc(NS(=O)(=O)c2ccc3c(c2)CCC(=O)N3)cc1OC | .
COc1ccc(-c2nnc(NC(C)=O)s2)cc1 | .
C=CCNC(=O)c1cc2c(=O)n3ccccc3nc2n(CCCOCC)c1=N | .
Cc1cccc(C2=N/C(=C\C=C\c3ccccc3)C(=O)O2)c1 | 37%
COc1ccc(Nc2cc(C)nc3c(C)c(C)ccc23)cc1 | .
CNC(=O)C1CCC(Cn2c(=O)c3sccc3n(CC(=O)NCCC(C)C)c2=O)CC1 (configuration not stated) | .
O=[N+]([O-])c1ccc(N2CCOCC2)cc1NCc1ccco1 | .
C#CCn1c(=NC(=O)CSCC(=O)Nc2nccs2)sc2ccccc21 | .
COc1cccc(NC(=O)CSc2nnc3ccccn23)c1 | .
COc1ccc(C2SCCN2S(=O)(=O)c2cccc(C)c2)cc1[N+](=O)[O-] (configuration not stated) | 31.0%
Cc1ccc(C(=O)Nc2ccccc2I)cc1 | .
Cc1ccc(CNC(=O)NCCc2nc3cccnc3n2Cc2ccc(C)cc2)cc1 | .
Cc1nc2c(ccc3nc(NC(=O)c4ccc(C#N)cc4)sc32)s1 | 35%
c1ccc(CCCN2CCOCC2)cc1 | .
CC(=O)NC1=NC(=O)/C(=C/c2c(C)n(Cc3ccc(F)cc3)c3ccccc23)S1 | .
COc1ccc(OC)c(/C=C2\N=C(c3ccc(OC)c([N+](=O)[O-])c3)OC2=O)c1 | .
COc1ccc(CNC(=O)[C@H]2O[C@H](CCN3CCN(c4ccccc4)CC3)CC[C@@H]2O)cc1 | .
CN(C(=O)c1cnc(N2CCN(c3ccccn3)CC2)c2ccccc12)c1ccc(Cl)cc1 | .
O=C(c1ccc2c(c1)N(Cc1ccc(Cl)cc1)C(=O)CS2)N1CCC2(CC1)OCCO2 | .
CCOC(=O)c1oc2ccccc2c1NC(=O)C(C)Oc1ccccc1 (configuration not stated) | .
SMILES | ST2 IL33 inh
O=c1/c(=C/c2cccc([N+](=O)[O-])c2)sc2n1CN(c1cccc(F)c1)CN=2 | .
CCOc1ccccc1NC(C)=O | .
Cc1ccc(C(=O)Nc2ccccc2C(=O)O)cc1 | .
N=C1S/C(=C/c2ccc(-c3ccccc3[N+](=O)[O-])o2)C(=O)N1c1nonc1N | .
Cc1ccnc(NC(=O)C(NC(=O)C2CCC(C)CC2)C(C)C)c1 (configuration not stated) | .
CCC1CCCCN1S(=O)(=O)c1ccc(C)cc1 (configuration not stated) | .
CC1(C)CC(=O)C2=C(C1)N(c1ccccc1)C(=O)CC2c1ccccc1 (configuration not stated) | .
O=C(NCc1ccco1)c1cccn2c(=O)c3cc4ccccc4cc3nc12 | .
COc1ccc(NC(=O)CC(C)C)cc1Cl | .
O=C(O)c1ccc(NS(=O)(=O)c2cccc(C(=O)Nc3cccc([N+](=O)[O-])c3)c2)cc1 | .
CC(=O)N1CCN(c2nc3ccc(C)cc3cc2CN(CCC2=CCCCC2)C(=O)C(C)C)CC1 | .
COc1cccc(NC(=O)/C(C#N)=C\c2cn(Cc3ccc(C)cc3)c3ccccc23)c1 | 30%
O=C(Nc1cccc(C(F)(F)F)c1)N[C@H]1CO[C@H]2[C@@H]1OC[C@H]2OC(=O)Nc1ccc(Oc2ccccc2)cc1 | 31%
O=C(Nc1cnc2ccccc2c1)C1c2ccccc2C(=O)N2CCc3ccccc3C12 (configuration not stated) | .
COc1cc(C2Nc3ccc4ccccc4c3C3=C2C(=O)CC(C)(C)C3)ccc1O (configuration not stated) | .
COc1cc(-c2nc3sc4c(c3c(=O)[nH]2)CCCC4)ccc1O | .
Cc1ccc(NC(=O)CCCn2nc([N+](=O)[O-])c(Br)c2C)cc1C | .
Cc1ccc(C)c(S(=O)(=O)N2CCN(c3nc(C)cc(N(C)C)n3)CC2)c1 | .
C[C@@H]1O[C@@H](O[C@@H]2[C@@H](O)[C@H](C)O[C@@H](OCC3OC(Oc4c(-c5ccc(O)c(O)c5)oc5cc(O)cc(O)c5c4=O)C(O)C(O)C3O)[C@@H]2O)[C@H](O)[C@H](O)[C@H]1O (some centres not stated) | .
C=CCNC(=O)c1cc(-c2cccc(Cl)c2)on1 | .
Fc1ccc(NC2CCCN(Cc3cccc4ncccc34)C2)cc1 (configuration not stated) | .
CCCOc1ccc(-c2nc3s/c(=C\c4ccc(OC)c(OC)c4)c(=O)n3n2)cc1 | .
COCC(=O)NCCCc1nc2ccccc2[nH]1 | .
Cc1cc(-c2cccs2)n[nH]1 | .
Cc1cc(CNC(=O)c2cnn(-c3nccc(-c4cc(C)sc4C)n3)c2C)on1 | 30%
SMILES | ST2 IL33 inh
COc1ccc2c(c1)N(C(=O)C(C)N1C(=O)c3ccccc3C1=O)C(C)(C)C=C2C (configuration not stated) | .
CN1CC(n2cnc(-c3ccccc3)c2-c2ccccc2C(=O)O)CCC1=O (configuration not stated) | .
CN(C)c1ccc(/C=C/c2nc3ccc(I)cc3c(=O)n2C)cc1 | 42%
CN1C(=O)C2C(C1=O)N1C(c3ccccc3)C3C(=O)N(C)C(=O)C3N1C2c1ccccc1 (configuration not stated) | .
O=S(=O)(c1ccccc1)c1nc(-c2ccccc2F)oc1N1CCCCC1 | 32.0%
O=C(C#Cc1ccc([N+](=O)[O-])cc1)c1ccccc1 | 33%
COC(=O)C1=C(NC(=O)c2cc(C)cc(C)c2)CCS1 | 50%
O=c1c2cnn(-c3ccccc3)c2ncn1Cc1cccnc1 | .
CCC(=O)C(=O)NCC1CCCN(Cc2ccccn2)C1 (configuration not stated) | .
COc1ccccc1N=Cc1cccc([N+](=O)[O-])c1O | .
O=C1CSC(=O)N1CC(O)COc1ccc(OCC(O)CN2C(=O)CSC2=O)cc1 (configuration not stated) | .
Cc1ccc(-n2nc3ccc(NC(=O)c4cccnc4)cc3n2)cc1 | .
Nc1nc(-c2ccccc2)cs1 | .
CCOC(=O)C1=C(C)N=C2SCC(=O)N2C1c1ccc(OCC)c(OCC)c1 (configuration not stated) | .
Cn1ccnc1SCCNS(=O)(=O)NCc1ccccc1 | 31%
CCOC(=O)Cn1c(=O)n(-c2ccc(C)c(C)c2)c2nc(-c3ccc(C)cc3)nc(C(N)=O)c21 | .
COc1cc([N+](=O)[O-])ccc1NC(=O)c1ccc(OC(C)C)cc1 | .
CCC1Oc2ccc(C)cc2N(CC(=O)N(C)CCC#N)C1=O (configuration not stated) | .
Cc1ccoc1C(=O)N1CC(c2ccccn2)C1 | .
CN(C)c1ccc(/C=C2\N=C(c3ccccc3)OC2=O)cc1Br | 41%
O=C(c1scc2c1CCCC2)N1CCCC(Nc2ccc(F)cc2)C1 (configuration not stated) | .
O=[N+]([O-])c1ccc2nc(CSc3nc4ccccc4o3)[nH]c2c1 | .
O=C(O)c1ccccc1SC1CC(=O)N(c2ccccc2OC(F)F)C1=O (configuration not stated) | .
COC1CCC(C(=O)N2C[C@@H](N)C[C@H]2C(=O)NC(C)C)CC1 (some centres not stated) | .

Assay outcomes as filed in PubChem BioAssay.
